The values below come from PubChem BioAssay (NCATS).

A number with no mark means an inactive call. Inconclusive results are not listed. Calls of active or inactive are those of the source. Unless noted, calls come from the whole dose curve; as a rule, active = well fitted curve in the direction sought with a large enough effect; inconclusive = small, poorly fitted or top-dose-only effect, or another doubt; inactive = no such curve, though single readings can be large; an effect the other way counts as inactive or inconclusive.

Test [1] deals with Cytochrome P450 1A2 (Homo sapiens) (UniProt P05177). Description: p450-cyp1a2 (AID 410; calls by dose curve; note: potency is the fitted concentration of half-maximal effect;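 for activity change, negative = inhibition: -100% = full effect of reference inhibitor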). The method in brief:
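Human CYP1A2 (20nM) demethylated Luciferin-ME at its Km (100uM) in 100mM KPO4. After 10 min compound preincubation, NADPH regeneration ran the reaction 60 min at room temperature. Luciferin was read by luminescence, normalized to 57 uM furafylline.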

Test [2] in a line: NFAT Signaling Pathway (AID 444; active = well fitted curve in either direction with a large enough effect, not every such curve was filed as active;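 note: carbachol stimulus at about its EC50 of 1 µM final; % is set by controls: 0 for no effect and ±100 for the full control effect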). The following applies: Jurkat NFAT-bla M1, carbachol, beta-lactamase ratio, 5 h; at 17.2 µM (top of the series) unless noted. The method in brief:
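Read-out: CCF4 FRET ratio (460 nm/530 nm) after 1 h RT dye loading, used for %activity and AC50 from titration series. Cells: Jurkat NFAT-β-lactamase/M1 line, treated with compound plus 1 uM carbachol for 5 h, 37 °C.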

A short description of test [3]: Stat Signaling Pathway (AID 446; active = well fitted curve in either direction with a large enough effect, not every such curve was filed as active;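 note: ME-180 cervical cancer cells given 40 pM IL-6 alongside compound; SIE-controlled beta-lactamase reporter measured as 460/530 nm FRET emission ratio; % is set by controls: 0 for no effect and ±100 for the full control effect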). The note with it: ME-180 SIE beta-lactamase reporter, IL-6 stimulated, 5 h; at 17.2 µM (top of the series) unless noted. A digest of the protocol:
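IL-6/STAT signaling read in ME-180 cells via an SIE beta-lactamase reporter. Stimulus was 40 pM IL-6 (its AC50) for 5 hrs, so both activation and inhibition register.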

Test [4] deals with Glucocorticoid receptor (Homo sapiens) (UniProt P04150). The experiment in a line: GR-GFP Redistribution (AID 450;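 active = compounds whose dose series gives a full or clear partial fitted curve of increased nuclear translocation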; note: potency is the fitted concentration of half-maximal effect).
Glucocorticoid receptor (Homo sapiens), sequence (P04150 whole entry, looked up): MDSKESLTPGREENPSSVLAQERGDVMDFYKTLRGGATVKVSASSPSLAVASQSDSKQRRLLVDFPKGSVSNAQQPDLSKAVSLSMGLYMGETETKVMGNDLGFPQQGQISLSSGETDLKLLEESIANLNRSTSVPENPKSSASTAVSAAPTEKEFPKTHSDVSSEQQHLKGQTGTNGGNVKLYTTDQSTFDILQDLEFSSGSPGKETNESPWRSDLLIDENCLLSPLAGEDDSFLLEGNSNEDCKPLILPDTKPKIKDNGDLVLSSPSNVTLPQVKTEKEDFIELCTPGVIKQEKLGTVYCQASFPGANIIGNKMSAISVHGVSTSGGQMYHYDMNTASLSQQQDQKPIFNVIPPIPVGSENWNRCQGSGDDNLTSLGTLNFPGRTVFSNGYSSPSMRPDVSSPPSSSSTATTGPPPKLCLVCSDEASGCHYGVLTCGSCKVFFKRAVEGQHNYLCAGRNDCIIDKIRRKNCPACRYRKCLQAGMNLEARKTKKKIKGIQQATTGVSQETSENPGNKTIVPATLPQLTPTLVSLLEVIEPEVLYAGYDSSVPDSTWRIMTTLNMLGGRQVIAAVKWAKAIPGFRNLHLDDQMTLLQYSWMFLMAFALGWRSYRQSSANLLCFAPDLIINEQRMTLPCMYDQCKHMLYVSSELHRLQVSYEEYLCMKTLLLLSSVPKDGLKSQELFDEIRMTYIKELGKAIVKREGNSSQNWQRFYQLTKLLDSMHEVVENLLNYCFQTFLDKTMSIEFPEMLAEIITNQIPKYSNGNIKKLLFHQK
For test [5] the target is unchanged. Description: GR-EFC Redistribution (AID 451; calls by dose curve; note: potency is the fitted concentration of half-maximal effect). The following applies: CHO-K1 GR-EFC translocation, beta-gal luminescence, 2 h. The method in brief:
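Translocation of GR-ED fusion to nuclear EA restores b-gal, read by luminescence after 1 h room-temperature detection. Engineered CHO-K1 biosensor cells, 1,000/well, exposed 2 h at 37 C to titrations up to 46 uM final.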

Test [6] deals with Mitogen-activated protein kinase 10 (Mus musculus) (UniProt Q61831). The experiment in a line: JNK3 AlphaScreen Assay (AID 530; active = well fitted curve in either direction with a large enough effect, not every such curve was filed as active;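 note: kinase came from lysate of stimulated human HepG2 cells; signal reports phosphorylation of biotinylated GST-cJun 1-79 at Ser73 with 10 µM ATP; % is set by controls: 0 for no effect and ±100 for the full control effect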). A digest of the protocol: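 Room-temperature AlphaScreen kinase assay; pre-activated HepG2 lysate as JNK3 source, biotin-GST-cJun(1-79) substrate, 10 uM ATP, compound 15 min preincubation.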
In test [7] the target is 3',5'-cyclic-AMP phosphodiesterase 4B (Homo sapiens) (UniProt Q07343). Description: qHTS Assay for Inhibitors of PDE-IV (AID 607; active = well fitted activation curve with a large enough effect in the main read-out, with a control signal flat, not every such curve was filed as active; note: % of control where 0% means no effect). A digest of the protocol:
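Live HEK293 cells with a modified cyclic nucleotide-gated (CNG) channel report intracellular cAMP via membrane-potential dye fluorescence (ex 535/em 590 nm). Endogenous PDE-IV was targeted. Compounds were tested at up to 22.9 uM final; RO 20-1724 100 uM served as control.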
In general terms: qHTS replaces the single test concentration by a dilution series.

Test [8] addresses Guanine nucleotide-binding protein G(i) subunit alpha-1 (Homo sapiens) (UniProt P63096). Description: qHTS Assay for Inhibitors of RGS12 GoLoco Motif Activity (Green Fluorophore) (AID 879).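 Note: 0% = labeled peptide with Gαi1 and full inhibition = labeled peptide alone without protein; negative values mean loss of peptide binding seen as reduced polarization.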 A digest of the protocol:
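Fluorescence polarization assay: 50 nM Gαi1 with 10 nM FITC-labeled RGS12 GoLoco peptide in 10 mM Tris pH 7.5, 150 mM NaCl, 0.1 mM GDP, 0.05% NP40, 10 min at room temperature with compound.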

Test [9] addresses Cytochrome P450 3A4 (Homo sapiens) (UniProt P08684). Description: qHTS Assay for Activators of Cytochrome P450 3A4 (AID 885). Note: nearly all actives have a fitted effect of over 65% in size. A digest of the protocol:
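Quantitative HTS format: compounds preincubated with 20nM human CYP3A4 and Luciferin-PPXE substrate at KM, reaction started by NADPH regeneration, stopped after 60 min, luciferase luminescence read 20 min later.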

Test [10] can be described thus: qHTS Assay for Identification of Small Molecule Antagonists for NFkB Signaling Pathway (AID 895; active = well fitted inhibition curve with a large enough effect in the signal ratio, with a control signal flat, not every such curve was filed as active; the % refers to the signal ratio; note: potency is the fitted concentration of half-maximal effect). A digest of the protocol: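 Beta-lactamase reporter read-out (460 and 530 nm emission ratio, 405 nm excitation, 2 hrs substrate loading RT) after 5 hr stimulation with 10 pM TNF alpha in compound-treated NFkB-bla ME-180 cells in low-serum medium.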
Test [11] has as its target Pyruvate kinase (Leishmania mexicana) (UniProt Q27686). Description: qHTS Validation Assay for Inhibitors of Leishmania Mexicana Pyruvate Kinase (AID 945).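 Note: 0% = DMSO only neutral control wells.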 A digest of the protocol:
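Eight-point qHTS titrations; enzyme 0.2 nM LmPYK (E451W mutant); substrates 0.5 mM PEP, 0.1 mM ADP; 7 mM MgCl2; 1 h room temperature; PKLight luminescence normalized to neutral control.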

For test [12], the target named is Pyruvate kinase PKM (Homo sapiens) (UniProt P14618). The experiment in a line: qHTS Assay for Activators of Human Muscle Pyruvate Kinase (AID 954; active = well fitted curve in the direction sought with a large enough effect, not every such curve was filed as active;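 note: 0% = uninhibited enzyme and -100% = no enzyme or full thiadiazolimine inhibition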). A digest of the protocol: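 Enzyme was run at intermediate activity so both inhibitors and activators could be detected. ATP formed from ADP and PEP by 0.1 nM human PKM2 during a 1 h room-temperature incubation was quantified by coupled luciferase luminescence.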
Pyruvate kinase PKM (Homo sapiens), sequence (P14618 whole entry, looked up): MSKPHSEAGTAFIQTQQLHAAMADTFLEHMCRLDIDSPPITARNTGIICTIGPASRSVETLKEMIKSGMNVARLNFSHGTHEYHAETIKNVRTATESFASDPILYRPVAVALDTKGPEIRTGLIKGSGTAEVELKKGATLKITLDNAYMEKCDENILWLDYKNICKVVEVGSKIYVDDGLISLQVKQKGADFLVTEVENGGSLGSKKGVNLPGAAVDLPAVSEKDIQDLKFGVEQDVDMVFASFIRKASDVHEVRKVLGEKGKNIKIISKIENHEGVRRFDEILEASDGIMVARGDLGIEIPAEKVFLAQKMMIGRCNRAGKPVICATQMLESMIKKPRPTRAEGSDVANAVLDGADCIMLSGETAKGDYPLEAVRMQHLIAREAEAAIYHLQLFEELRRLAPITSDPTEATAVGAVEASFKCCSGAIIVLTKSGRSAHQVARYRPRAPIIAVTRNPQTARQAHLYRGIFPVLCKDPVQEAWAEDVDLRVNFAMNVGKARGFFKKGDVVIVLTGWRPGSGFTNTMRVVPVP

In test [13] the target is Alpha-galactosidase A (Homo sapiens) (UniProt P06280). Description: Counterscreen for Glucocerebrosidase Inhibitors: qHTS Assay for Human alpha-Galactosidase at pH 4.5 (AID 992). Note: 0% is about no effect. The method in brief:
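Read-out is 4-methylumbelliferone fluorescence (365 nm excitation, 440 nm emission) after a pH 10 NaOH/glycine stop. Reactions held 2 nM enzyme and 80 uM substrate at pH 4.5 for 20 min at room temperature.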

Test [14] has as its target alpha-glucosidase (Oryza sativa, rice) (UniProt Q653V4). The experiment in a line: Counterscreen for Glucocerebrosidase Inhibitors: qHTS Assay for Rice alpha-Glucosidase at pH 5.0 (AID 997).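 Note: 0% = full activity with enzyme and -100% = basal without enzyme.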 The method in brief: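 Rice alpha-glucosidase (4 nM final) with 400 uM 4-methylumbelliferyl-alpha-D-glucopyranoside in citrate buffer pH 5.0, 20 min at room temperature, stopped at pH 10; fluorescence 365/440 nm, compounds 0.7 nM–77 uM, AC50 from Hill fits.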
In general terms: The purpose of a counterscreen is to sort out artefacts and off-target activity.

Test [15] can be described thus: qHTS Assay for Identification of Small Molecule Agonists for Thrombopoietin (TPO) Signaling Pathway (AID 917). Note: % is set by controls: 0 for no effect and ±100 for the full control effect. The method in brief: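 Reporter: GpIIb promoter–luciferase in murine Ba/F3 expressing human TPO receptor. Pre-starved of IL-3 overnight; compounds with 26 pM TPO, 24 hrs, 37 C/5% CO2; luminescence read.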
In test [16] the target is Muscarinic acetylcholine receptor M1 (Rattus norvegicus) (UniProt P08482). The experiment in a line: qHTS Assay for Antagonists of Acetylcholine Muscarinic M1 Receptor: Measurement of IP-One Response (AID 944). Note: nearly all actives have a fitted effect of over 75% in size. The method in brief:
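CHO cells expressing rat M1 receptor, recovered overnight, were pre-incubated 10 min with compound, then stimulated 30 min with carbachol at EC80 (200 nM) in LiCl-containing buffer, pH 7.4. IP1 accumulation was read by HTRF (620/665 nm).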

Test [17] concerns the target Pyruvate kinase PKM (Homo sapiens) (UniProt P14618). Description: qHTS Assay for Inhibitors of Human Muscle Pyruvate Kinase (AID 958). A digest of the protocol: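 A coupled luminescent readout tracked ATP made from ADP by purified PKM2. Final conditions included 0.1 nM enzyme, PEP and ADP at 0.5 and 0.1 mM, pH 7.2 imidazole buffer with BSA, and a one-hour room-temperature reaction.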

The target of test [18] is Cytochrome P450 3A4 (Homo sapiens) (UniProt P08684). Description: qHTS Assay for Inhibitors and Substrates of Cytochrome P450 3A4 (AID 884). Note: potency is the fitted concentration of half-maximal effect; nearly all actives have a fitted effect of over 50% in size. A digest of the protocol:
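20 nM human CYP3A4 with 25 uM Luciferin-PPXE (at KM) in 200 mM KPO4, preincubated 10 min with compound; NADPH regeneration started a 60 min RT reaction. Luciferin detected by luminescence, normalized to 57 uM ketoconazole as full inhibition.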

Test [19] addresses Cytochrome P450 2D6 (Homo sapiens) (UniProt P10635). The experiment in a line: qHTS Assay for Inhibitors and Substrates of Cytochrome P450 2D6 (AID 891). Note: nearly all actives have a fitted effect of over 60% in size. Note: potency is the fitted concentration of half-maximal effect. A digest of the protocol:
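Human CYP2D6 (5 nM) with 30 uM Luciferin-ME EGE (at Km) in 100 mM KPO4, compound preincubated 10 min, then NADPH regeneration system for 60 min at room temperature. Luciferin read by luminescence; normalized to 1.43 uM quinidine.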

The nature of test [20]: AP1 Signaling Pathway (AID 357; active = well fitted curve in either direction with a large enough effect, not every such curve was filed as active). The note with it: ME-180 (cervical carcinoma) AP-1-bla reporter, EGF-induced, beta-lactamase ratio, 5 h; at 17.2 µM (top of the series) unless noted. A digest of the protocol:
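Read-out was the 460nm/530nm emission ratio (excitation 405nm) after CCF4 loading for 2.5 hours at room temperature. Cells carried an AP-1-driven beta-lactamase reporter, were stimulated with EC50 EGF plus compound for 5 hours, and AC50 values came from titrations.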

The target of test [21] is Muscarinic acetylcholine receptor M1 (Rattus norvegicus) (UniProt P08482). Description: qHTS Assay for Antagonists of Acetylcholine Muscarinic M1 Receptor: Kinetic Measurement of Intracellular Calcium Response (AID 943).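 Note: Fluo-4 calcium signal as peak divided by basal fluorescence over 4 min; nearly all actives have a fitted effect of over 75% in size.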 A digest of the protocol: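 CHO cells stably expressing rat M1 were loaded with no-wash Fluo-4 dye for 1 h at 37C, pre-incubated 10 min with compound, then challenged with EC80 carbachol (100 nM final); kinetic calcium read 4 min, peak/basal ratio.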
Muscarinic acetylcholine receptor M1 (Rattus norvegicus), sequence (P08482 whole entry, looked up): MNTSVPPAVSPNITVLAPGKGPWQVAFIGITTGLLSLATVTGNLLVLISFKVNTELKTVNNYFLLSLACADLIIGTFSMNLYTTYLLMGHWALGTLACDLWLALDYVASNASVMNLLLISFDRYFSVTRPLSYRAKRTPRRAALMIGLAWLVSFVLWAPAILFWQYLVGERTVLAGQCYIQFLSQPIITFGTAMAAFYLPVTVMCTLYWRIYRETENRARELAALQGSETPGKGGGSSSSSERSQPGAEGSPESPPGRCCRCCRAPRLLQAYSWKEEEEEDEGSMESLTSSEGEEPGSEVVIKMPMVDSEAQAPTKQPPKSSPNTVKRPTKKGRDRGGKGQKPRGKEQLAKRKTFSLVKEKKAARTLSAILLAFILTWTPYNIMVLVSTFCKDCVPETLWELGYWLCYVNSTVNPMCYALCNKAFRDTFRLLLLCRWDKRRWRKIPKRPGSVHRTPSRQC

The target in test [22] is Cytochrome P450 2C9 (Homo sapiens) (UniProt P11712). The experiment in a line: qHTS Assay for Inhibitors and Substrates of Cytochrome P450 2C9 (AID 883). Note: % is set by controls: 0 for no effect and ±100 for the full control effect; nearly all actives have a fitted effect of over 60% in size. The method in brief: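 Turnover of Luciferin-H (100uM, KM) by 10nM human CYP2C9 was measured over 60 min at 37C with NADPH regeneration; inhibitors and some substrates reduce luminescence. Data normalized to sulphaphenazole 57uM.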

Test [23] addresses Cytochrome P450 2C19 (Homo sapiens) (UniProt P33261). The experiment in a line: qHTS Assay for Inhibitors and Substrates of Cytochrome P450 2C19 (AID 899). Note: potency is the fitted concentration of half-maximal effect; nearly all actives have a fitted effect of over 60% in size. A digest of the protocol: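 Reactions contain 5nM enzyme, 10uM Luciferin-H EGE (KM) and 50mM KPO4; compound preincubates 10 min at 37C, NADPH regeneration starts turnover for 60 min. Luminescence after detection reagent gives activity.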

The target in test [24] is DNA dC->dU-editing enzyme APOBEC-3G (Homo sapiens) (UniProt Q9HC16). Description: qHTS for inhibitors of Vif-A3G interactions: Validation (AID 588379). Note: 0% is about no effect. A digest of the protocol: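 HeLa cells stably expressing Vif and A3G-eYFP, 700 cells/well, incubated overnight at 37 deg C, then exposed to compound overnight at 37 deg C. Inhibition of Vif-mediated degradation read as increased yellow fluorescence (Ex 488/Em 500-530) by laser-scanning cytometry.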

Guanine nucleotide-binding protein G(i) subunit alpha-1 (Homo sapiens), sequence (P63096 whole entry, looked up): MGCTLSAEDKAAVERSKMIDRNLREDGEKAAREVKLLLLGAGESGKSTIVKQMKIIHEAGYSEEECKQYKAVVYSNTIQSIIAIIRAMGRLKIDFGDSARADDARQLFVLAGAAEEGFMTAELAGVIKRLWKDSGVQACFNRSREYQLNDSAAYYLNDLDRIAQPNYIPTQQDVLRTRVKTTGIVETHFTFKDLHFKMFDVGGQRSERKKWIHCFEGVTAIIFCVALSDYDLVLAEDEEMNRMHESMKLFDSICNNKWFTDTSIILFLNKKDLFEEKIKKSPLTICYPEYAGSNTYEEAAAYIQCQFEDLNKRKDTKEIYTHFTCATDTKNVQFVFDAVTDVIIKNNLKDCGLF
Pyruvate kinase (Leishmania mexicana), sequence (Q27686 2-499 E452W): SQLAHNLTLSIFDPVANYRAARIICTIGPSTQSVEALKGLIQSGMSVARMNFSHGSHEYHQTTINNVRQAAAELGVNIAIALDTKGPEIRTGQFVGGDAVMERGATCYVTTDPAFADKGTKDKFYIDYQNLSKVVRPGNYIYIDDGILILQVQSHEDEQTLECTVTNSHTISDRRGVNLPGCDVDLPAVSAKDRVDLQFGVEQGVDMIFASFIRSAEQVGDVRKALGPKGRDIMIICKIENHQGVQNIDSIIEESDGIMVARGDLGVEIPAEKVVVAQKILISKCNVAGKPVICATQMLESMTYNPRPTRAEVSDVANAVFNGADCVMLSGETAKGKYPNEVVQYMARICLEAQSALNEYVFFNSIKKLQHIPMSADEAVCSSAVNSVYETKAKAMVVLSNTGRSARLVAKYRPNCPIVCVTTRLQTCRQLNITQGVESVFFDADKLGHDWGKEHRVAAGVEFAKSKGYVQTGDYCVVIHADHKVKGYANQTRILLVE
Cytochrome P450 3A4 (Homo sapiens), sequence (P08684 whole entry, looked up): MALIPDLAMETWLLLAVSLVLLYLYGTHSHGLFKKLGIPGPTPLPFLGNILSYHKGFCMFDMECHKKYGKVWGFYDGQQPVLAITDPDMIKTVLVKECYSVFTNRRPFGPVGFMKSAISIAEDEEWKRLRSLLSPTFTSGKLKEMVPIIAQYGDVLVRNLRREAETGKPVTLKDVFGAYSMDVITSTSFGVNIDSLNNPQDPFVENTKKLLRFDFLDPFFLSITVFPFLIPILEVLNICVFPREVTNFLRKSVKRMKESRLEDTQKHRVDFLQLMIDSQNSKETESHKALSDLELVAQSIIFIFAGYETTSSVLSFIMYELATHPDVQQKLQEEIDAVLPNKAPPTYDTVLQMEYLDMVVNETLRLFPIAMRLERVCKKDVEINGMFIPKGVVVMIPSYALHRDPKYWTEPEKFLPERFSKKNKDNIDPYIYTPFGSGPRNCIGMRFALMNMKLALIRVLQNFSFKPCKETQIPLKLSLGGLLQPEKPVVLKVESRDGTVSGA
3',5'-cyclic-AMP phosphodiesterase 4B (Homo sapiens), sequence (Q07343 whole entry, looked up): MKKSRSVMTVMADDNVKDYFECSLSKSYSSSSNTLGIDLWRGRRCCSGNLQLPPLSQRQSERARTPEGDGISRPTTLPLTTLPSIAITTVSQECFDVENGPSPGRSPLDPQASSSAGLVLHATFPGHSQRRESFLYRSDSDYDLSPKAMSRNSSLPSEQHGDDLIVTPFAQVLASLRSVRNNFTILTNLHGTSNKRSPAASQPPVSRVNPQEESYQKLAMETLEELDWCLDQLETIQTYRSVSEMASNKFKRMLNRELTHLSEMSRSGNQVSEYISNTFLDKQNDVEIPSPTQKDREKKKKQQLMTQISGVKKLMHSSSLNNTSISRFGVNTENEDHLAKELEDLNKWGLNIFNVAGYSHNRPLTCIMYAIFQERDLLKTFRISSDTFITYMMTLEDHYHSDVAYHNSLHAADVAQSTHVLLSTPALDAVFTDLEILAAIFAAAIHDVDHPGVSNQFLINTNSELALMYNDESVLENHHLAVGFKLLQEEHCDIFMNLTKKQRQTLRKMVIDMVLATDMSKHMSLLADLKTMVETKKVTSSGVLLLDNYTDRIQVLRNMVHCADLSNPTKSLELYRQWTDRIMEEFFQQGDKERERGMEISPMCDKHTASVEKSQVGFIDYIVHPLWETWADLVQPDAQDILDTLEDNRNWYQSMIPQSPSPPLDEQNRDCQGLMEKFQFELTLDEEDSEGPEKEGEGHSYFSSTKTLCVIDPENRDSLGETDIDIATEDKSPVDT
Alpha-galactosidase A (Homo sapiens), sequence (P06280 whole entry, looked up): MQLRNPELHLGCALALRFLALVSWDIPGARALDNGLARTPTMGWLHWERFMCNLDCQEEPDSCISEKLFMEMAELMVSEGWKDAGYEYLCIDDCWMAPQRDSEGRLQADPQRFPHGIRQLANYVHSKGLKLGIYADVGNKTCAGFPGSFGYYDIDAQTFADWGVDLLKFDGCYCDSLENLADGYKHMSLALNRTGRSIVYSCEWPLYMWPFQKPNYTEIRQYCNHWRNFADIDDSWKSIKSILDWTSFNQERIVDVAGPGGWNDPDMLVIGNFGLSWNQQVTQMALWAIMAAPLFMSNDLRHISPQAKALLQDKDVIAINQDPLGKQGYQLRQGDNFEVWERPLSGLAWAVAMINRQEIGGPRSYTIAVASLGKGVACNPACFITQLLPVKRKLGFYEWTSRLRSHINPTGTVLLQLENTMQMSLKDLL
Cytochrome P450 1A2 (Homo sapiens), sequence (P05177 whole entry, looked up): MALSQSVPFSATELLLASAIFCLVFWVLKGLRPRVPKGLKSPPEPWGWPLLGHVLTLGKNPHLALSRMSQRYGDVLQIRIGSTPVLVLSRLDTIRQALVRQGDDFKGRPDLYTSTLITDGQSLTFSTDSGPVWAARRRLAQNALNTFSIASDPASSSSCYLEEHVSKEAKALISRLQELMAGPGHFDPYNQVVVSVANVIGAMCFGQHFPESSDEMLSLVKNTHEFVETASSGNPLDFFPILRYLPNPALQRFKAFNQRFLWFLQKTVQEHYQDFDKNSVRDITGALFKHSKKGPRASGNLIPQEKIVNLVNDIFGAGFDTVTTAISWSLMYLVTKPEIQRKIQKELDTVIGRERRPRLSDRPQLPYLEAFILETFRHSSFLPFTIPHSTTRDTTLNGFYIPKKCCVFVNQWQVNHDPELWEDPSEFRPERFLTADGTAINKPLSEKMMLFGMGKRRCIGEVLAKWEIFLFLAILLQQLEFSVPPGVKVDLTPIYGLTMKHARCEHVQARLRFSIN

For `C[C@H](N)C1CCC(C(=O)Nc2ccncc2)CC1` (stereo partly specified), the Potency result in test [1], in [6], in [7], in test [9] and in test [11] was “inactive” in each case. Besides, the activity change, negative = inhibition in [2] was 3.2% [at 38 µM]. In addition, in [3], the activity, negative = inhibition is -8.56% [at 38 µM]. The figures for the Potency in [4], in test [5] and in [10] were more than 46 µM, more than 46 µM and 7.94 µM (active), respectively. Further, the molecule was classed as inactive in test [8], in test [12], in test [13] and in test [14].

With `CNC(=O)[C@@H]1O[C@@H](n2cnc3c(NCc4cccc(I)c4)ncnc32)[C@H](O)[C@@H]1O`, the Potency entry in [1], in [7], in test [9], in [15], in test [16] and in test [11] was “inactive” each time. Further, in [17], the Potency entry was “inactive”. The activity change, negative = inhibition in test [2] is 9.56% [at 38 µM]. Moreover, the activity, negative = inhibition in test [3] was -11.2% [at 38 µM]. In addition, the Potency in [4] and in test [5] was more than 46 µM each time. The outcome in test [8], in test [13] and in [14] was inactive.

On to `CC[C@]1(O)C[C@H]2CN(CCc3c([nH]c4ccccc34)[C@](C(=O)OC)(c3cc4c(cc3OC)N(C=O)[C@H]3[C@@](O)(C(=O)OC)[C@H](OC(C)=O)[C@@]5(CC)C=CCN6CC[C@]43[C@H]65)C2)C1`, for which the Potency result in test [1], in test [7], in test [9], in test [19], in test [10] and in [11] was “inactive” in each case. The activity change, negative = inhibition in test [2] was -8.89% [at 38 µM]. For the same molecule, in test [3], the activity, negative = inhibition was -14.3% [at 38 µM]. The Potency in test [4] is more than 46 µM; in [5], more than 46 µM; in test [18], 3.98 µM (active). In addition, the call in test [8], in test [12], in test [13] and in test [14] was inactive.

As to `CCOc1ccc(S(=O)(=O)NC(C)(C)C)cc1-c1nc2c(C(C)(C)C)nn(C)c2c(=O)[nH]1`, the activity change, negative = inhibition in test [20] is -8.82%. Also, the Potency in test [4] was more than 20.6 µM.

For `CCCCC[C@H](O)c1cccc(OCc2ccc3ccccc3n2)c1`, the Potency in [1] is 0.794 µM (active); in test [4], more than 46 µM; in test [5], more than 46 µM. In [3], the activity, negative = inhibition is -0.505% [at 38 µM]. Also, the Potency result in test [6], in [9], in test [15], in [21] and in test [11] was “inactive” each time. Further, the result in test [8], in test [12], in [13] and in test [14] was inactive.

On to `CCCCC#Cc1nc(N)c2ncn([C@@H]3O[C@@H](C(=O)NCC)[C@H](O)[C@@H]3O)c2n1`, for which the Potency entry in test [1], in [6], in [7], in test [9], in [15] and in [16] was “inactive” in each case. Moreover, the Potency entry in test [11] was “inactive”. In addition, in test [2], the activity change, negative = inhibition is 15.6% [at 38 µM]. Also, the Potency in test [4] and in test [5] was more than 46 µM each time. For the same molecule, the outcome in test [8], in [12], in [13] and in test [14] was inactive.

For the molecule `CN1CCc2cc3c(cc2C(=O)Cc2ccc4c(c2C1)OCO4)OCO3`, the Potency in test [1] is 39.8 µM (active); in test [4], more than 46 µM; in test [5], more than 46 µM; in test [19] it was 0.0501 µM (active); in test [23] it was 10 µM (active). Moreover, the Potency result in test [6], in test [22] and in test [9] was “inactive” in each case. Further, the molecule was classed as inactive in test [24].
